# Values without a mark were called inactive.
# Key:
# Experiment in all cases: log2 ratio of Biotin-Ahx-Ub-VS probe labelling (fragment/DMSO); higher = less target engagement (more negative = stronger competition), active = hit call of the paper (q ≤ 0.05, log2 ratio ≤ -1)
# Conditions in all cases: compound concentration: 200 uM; treatment time: 3 h
# OTUD6B = target: T1, OTUD6B (UniProt Q8N6M0)
# T1 sequence (whole entry): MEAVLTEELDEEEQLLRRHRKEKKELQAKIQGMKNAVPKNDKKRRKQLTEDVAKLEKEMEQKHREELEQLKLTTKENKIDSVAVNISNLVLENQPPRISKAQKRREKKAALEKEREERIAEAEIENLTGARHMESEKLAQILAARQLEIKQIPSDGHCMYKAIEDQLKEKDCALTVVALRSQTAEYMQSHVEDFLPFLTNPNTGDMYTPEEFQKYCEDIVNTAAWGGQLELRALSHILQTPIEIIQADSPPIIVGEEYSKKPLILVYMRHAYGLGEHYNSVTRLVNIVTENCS
# Method in brief: (§1)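 HEK293T lysate (495 µg per sample, in Tris/CHAPS/IGEPAL buffer with protease inhibitors) was treated in triplicate with fragment at 200 µM or with DMSO for 3 h. It was then treated with Biotin-Ahx-Ub-VS (0.5 µM final) for 1 h. Labelled DUBs were NeutrAvidin-enriched, digested with LysC and trypsin, and run by diaPASEF LC-MS/MS. Spectronaut label-free quantities were global-median-normalised. Values are average log2 ratios fragment/DMSO by unpaired t-test, using proteins with ≥2 unique peptides.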
# OTUD7B = target: T2, OTUD7B (UniProt Q6GQQ9)
# T2 sequence (whole entry): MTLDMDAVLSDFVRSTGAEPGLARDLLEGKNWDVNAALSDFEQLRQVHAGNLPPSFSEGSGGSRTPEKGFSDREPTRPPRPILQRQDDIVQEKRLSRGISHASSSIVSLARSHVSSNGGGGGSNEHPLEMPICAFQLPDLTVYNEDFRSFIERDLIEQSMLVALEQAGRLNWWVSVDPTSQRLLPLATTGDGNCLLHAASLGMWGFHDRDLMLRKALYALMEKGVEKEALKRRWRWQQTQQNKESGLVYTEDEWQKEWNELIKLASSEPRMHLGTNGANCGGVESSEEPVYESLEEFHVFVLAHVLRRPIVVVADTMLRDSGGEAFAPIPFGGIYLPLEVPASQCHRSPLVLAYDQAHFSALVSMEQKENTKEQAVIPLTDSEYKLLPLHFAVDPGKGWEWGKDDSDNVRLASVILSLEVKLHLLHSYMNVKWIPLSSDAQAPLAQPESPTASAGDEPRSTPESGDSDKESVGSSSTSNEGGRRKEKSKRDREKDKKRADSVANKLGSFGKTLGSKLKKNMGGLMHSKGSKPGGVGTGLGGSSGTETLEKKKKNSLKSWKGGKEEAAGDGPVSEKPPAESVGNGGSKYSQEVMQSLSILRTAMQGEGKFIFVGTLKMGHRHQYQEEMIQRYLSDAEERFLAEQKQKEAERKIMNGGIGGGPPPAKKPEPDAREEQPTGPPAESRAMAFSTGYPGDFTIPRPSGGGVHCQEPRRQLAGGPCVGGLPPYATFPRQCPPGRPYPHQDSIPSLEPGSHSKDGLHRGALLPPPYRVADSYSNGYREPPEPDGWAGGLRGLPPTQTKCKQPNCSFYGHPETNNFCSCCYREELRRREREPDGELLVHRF
# Method in brief: as §1
# PRPF8 = PRPF8 (UniProt Q6P2Q9)
# Method in brief: as §1
# PSMD7 = target: T3, PSMD7 (UniProt P51665)
# T3 sequence (whole entry): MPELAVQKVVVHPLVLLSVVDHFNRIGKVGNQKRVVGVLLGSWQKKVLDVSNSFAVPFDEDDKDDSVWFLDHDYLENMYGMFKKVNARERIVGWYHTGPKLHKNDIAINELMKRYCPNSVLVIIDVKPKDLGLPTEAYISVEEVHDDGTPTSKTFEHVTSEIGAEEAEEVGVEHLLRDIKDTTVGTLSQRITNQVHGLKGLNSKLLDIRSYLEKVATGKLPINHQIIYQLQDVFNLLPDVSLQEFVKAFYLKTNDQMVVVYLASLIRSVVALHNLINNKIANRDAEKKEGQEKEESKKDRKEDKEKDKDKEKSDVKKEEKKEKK
# Method in brief: as §1
# UCHL1 = UCHL1 (UniProt P09936)
# Method in brief: as §1
# UCHL3 = target: T4, UCHL3 (UniProt P15374)
# T4 sequence (whole entry): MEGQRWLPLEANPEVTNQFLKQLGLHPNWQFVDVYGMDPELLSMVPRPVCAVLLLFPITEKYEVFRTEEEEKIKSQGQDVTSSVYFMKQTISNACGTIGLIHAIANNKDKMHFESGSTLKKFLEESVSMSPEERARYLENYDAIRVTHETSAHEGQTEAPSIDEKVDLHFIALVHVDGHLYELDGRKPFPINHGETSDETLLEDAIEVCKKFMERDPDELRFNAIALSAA
# Method in brief: as §1
# UCHL5 = target: T5, UCHL5 (UniProt Q9Y5K5)
# T5 sequence (whole entry): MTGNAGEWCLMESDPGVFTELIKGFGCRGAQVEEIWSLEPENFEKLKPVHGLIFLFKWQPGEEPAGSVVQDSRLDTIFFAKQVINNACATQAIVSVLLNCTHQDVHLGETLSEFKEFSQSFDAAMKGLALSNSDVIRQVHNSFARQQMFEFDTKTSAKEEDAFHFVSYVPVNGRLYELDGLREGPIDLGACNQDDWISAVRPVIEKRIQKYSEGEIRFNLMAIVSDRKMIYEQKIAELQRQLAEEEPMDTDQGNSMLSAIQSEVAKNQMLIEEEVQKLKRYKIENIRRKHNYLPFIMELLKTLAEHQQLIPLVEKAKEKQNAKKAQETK
# Method in brief: as §1
# USP10 = USP10 (UniProt Q14694)
# Method in brief: as §1
# USP15 = target: T6, USP15 (UniProt Q9Y4E8)
# T6 sequence (whole entry): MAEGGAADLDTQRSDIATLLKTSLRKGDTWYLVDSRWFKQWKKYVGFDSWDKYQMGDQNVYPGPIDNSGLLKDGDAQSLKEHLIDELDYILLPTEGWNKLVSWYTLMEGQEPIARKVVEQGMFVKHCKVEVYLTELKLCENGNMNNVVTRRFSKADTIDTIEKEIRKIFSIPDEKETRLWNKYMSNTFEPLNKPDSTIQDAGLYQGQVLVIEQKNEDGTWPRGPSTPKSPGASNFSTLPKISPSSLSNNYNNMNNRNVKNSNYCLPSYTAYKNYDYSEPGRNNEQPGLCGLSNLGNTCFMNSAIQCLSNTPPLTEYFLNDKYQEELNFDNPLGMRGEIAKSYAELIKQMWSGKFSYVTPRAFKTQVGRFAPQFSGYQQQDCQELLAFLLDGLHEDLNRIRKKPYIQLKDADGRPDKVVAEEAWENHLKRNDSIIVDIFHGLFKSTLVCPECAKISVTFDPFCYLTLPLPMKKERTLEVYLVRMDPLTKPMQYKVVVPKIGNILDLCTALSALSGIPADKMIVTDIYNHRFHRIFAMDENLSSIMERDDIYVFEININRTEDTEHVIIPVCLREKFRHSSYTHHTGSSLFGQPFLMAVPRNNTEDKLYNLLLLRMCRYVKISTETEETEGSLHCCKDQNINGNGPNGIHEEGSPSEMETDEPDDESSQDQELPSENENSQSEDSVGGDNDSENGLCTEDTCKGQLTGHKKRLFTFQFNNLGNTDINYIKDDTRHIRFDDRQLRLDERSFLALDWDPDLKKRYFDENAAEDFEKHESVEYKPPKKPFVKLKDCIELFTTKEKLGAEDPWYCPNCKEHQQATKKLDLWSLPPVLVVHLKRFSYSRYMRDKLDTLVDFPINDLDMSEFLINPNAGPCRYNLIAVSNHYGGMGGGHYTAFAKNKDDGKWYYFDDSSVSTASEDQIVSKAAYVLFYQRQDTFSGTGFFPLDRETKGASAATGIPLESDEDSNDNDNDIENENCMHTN
# Method in brief: as §1
# USP16 = USP16 (UniProt Q9Y5T5)
# Method in brief: as §1
# Sequence of UCHL1 (P09936 whole entry, looked up): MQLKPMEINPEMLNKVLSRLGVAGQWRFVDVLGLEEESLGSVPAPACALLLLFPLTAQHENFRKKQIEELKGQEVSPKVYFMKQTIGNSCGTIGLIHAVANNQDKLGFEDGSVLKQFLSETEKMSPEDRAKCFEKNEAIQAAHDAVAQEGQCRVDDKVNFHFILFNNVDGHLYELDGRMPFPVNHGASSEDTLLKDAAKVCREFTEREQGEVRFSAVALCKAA
# Sequence of USP16 (Q9Y5T5 whole entry, looked up): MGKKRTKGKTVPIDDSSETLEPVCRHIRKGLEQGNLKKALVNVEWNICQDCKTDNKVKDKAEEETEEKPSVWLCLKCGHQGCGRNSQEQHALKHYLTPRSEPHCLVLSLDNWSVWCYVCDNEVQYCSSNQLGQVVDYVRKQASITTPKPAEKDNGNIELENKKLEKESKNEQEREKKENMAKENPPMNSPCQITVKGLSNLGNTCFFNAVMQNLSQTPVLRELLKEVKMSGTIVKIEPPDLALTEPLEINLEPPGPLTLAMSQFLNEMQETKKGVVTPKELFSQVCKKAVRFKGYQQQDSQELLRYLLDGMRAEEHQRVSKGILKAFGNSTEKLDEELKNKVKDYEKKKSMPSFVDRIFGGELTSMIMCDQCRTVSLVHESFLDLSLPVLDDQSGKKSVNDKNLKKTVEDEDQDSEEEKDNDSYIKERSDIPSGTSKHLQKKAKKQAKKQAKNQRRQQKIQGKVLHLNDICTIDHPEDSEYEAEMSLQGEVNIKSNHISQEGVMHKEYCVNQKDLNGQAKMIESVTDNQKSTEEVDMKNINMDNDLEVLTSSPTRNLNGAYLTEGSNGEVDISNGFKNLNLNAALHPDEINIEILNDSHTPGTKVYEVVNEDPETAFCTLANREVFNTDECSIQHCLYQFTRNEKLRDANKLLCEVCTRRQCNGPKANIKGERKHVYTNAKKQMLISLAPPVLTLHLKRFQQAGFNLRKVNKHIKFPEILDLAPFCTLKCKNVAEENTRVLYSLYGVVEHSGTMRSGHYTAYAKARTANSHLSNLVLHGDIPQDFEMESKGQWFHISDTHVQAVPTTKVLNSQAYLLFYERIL
# Sequence of USP10 (Q14694 whole entry): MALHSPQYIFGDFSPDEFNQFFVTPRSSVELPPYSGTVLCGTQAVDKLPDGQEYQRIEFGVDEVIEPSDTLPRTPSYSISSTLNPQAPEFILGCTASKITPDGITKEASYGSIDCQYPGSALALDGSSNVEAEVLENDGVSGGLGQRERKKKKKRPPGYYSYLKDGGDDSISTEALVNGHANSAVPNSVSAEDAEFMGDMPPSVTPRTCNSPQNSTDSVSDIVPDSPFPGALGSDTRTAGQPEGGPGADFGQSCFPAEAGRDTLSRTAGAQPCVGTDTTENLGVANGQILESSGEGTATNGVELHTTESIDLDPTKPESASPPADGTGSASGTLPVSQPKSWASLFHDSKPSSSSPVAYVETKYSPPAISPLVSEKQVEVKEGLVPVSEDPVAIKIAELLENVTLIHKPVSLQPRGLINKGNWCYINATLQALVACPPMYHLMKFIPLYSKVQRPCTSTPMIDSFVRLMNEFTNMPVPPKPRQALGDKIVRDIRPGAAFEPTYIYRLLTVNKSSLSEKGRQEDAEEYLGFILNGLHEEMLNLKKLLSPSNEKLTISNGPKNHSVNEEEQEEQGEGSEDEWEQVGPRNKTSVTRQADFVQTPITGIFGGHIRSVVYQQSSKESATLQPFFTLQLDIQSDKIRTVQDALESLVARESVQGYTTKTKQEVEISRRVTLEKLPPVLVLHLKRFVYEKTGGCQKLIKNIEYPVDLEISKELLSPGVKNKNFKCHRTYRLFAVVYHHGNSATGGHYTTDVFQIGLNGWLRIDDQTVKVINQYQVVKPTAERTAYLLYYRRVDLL
structure (smiles),measurement,setting,value
O=C(CCl)N[C@H]1CC[C@@H](CO)CC1,log2 ratio of Biotin-Ahx-Ub-VS probe labelling,OTUD6B,-0.662
same,log2 ratio of Biotin-Ahx-Ub-VS probe labelling,OTUD7B,-1.44 (active)
same,log2 ratio of Biotin-Ahx-Ub-VS probe labelling,PRPF8,-0.24
same,log2 ratio of Biotin-Ahx-Ub-VS probe labelling,PSMD7,-0.201
same,log2 ratio of Biotin-Ahx-Ub-VS probe labelling,UCHL1,-2.47 (active)
same,log2 ratio of Biotin-Ahx-Ub-VS probe labelling,UCHL3,-0.884
same,log2 ratio of Biotin-Ahx-Ub-VS probe labelling,UCHL5,-0.9
same,log2 ratio of Biotin-Ahx-Ub-VS probe labelling,USP10,-0.226
same,log2 ratio of Biotin-Ahx-Ub-VS probe labelling,USP15,-0.938
same,log2 ratio of Biotin-Ahx-Ub-VS probe labelling,USP16,-0.292

# Reference: the supplement of paper PMC11732987, “Enantioselective OTUD7B fragment discovery through chemoproteomics screening and high-throughput optimisation” (Communications Chemistry, 2025)
